Records with an inconclusive call do not appear. Active and inactive are the calls of the source. Unless noted, calls come from the whole dose curve; as a rule, active = well fitted curve in the direction sought with a large enough effect; inconclusive = small, poorly fitted or top-dose-only effect, or another doubt; inactive = no such curve, though single readings can be large; an effect the other way counts as inactive or inconclusive.
Key:
[1] = P-glycoprotein substrates identified in KB-8-5-11 adenocarcinoma cell line, qHTS therapeutic library screen (AID 1346987); note: nearly all actives have a fitted effect of over 65% in size; note: potency is the fitted concentration of half-maximal effect
Outline: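 Steps: plate 500 KB-8-5-11 cells/well in DMEM + 10% FCS (colchicine removed); pin compounds in dose-response; incubate 72 h, 37 degree C, 5% CO2; add CellTiter-Glo, 5 min; read luminescence.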

[2] = system: Zika virus NS2B-NS3 protease (unlinked complex); assay: Primary screen GU Rhodamine qHTS for Zika virus inhibitors: Unlinked NS2B-NS3 protease assay (AID 1347159); note: % is set by controls: 0 for no effect and ±100 for the full control effect; nearly all actives have a fitted effect of over 60% in size
Outline: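 Noncovalent NS2B hydrophilic domain/NS3 protease complex (25 nM final) in 10 mM Tris-HCl pH 8.0, 0.01% Tween 20, preincubated 15 min with compounds (up to 114 microM), then 1.5 microM Rhodamine110 substrate. Fluorescence change over 15 min fitted to 4-parameter Hill.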

[3] = target: Cytochrome P450 2C9 (Homo sapiens) (UniProt P11712); assay: Cytochrome P450 family 2 subfamily C member 9 (CYP2C9) small molecule antagonists: luciferase biochemical (cell-free) qHTS assay (AID 1645842; active = well fitted curve in the direction sought with a large enough effect in the repeat runs; an effect the other way counts as inactive or inconclusive; note: nearly all actives have a fitted effect of over 55% in size; note: potency is the fitted concentration of half-maximal effect)
Outline: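 Luminescence, after 20 min with luciferin detection reagent, reflected CYP2C9 turnover during a 1 h NADPH-driven reaction at 37C. Enzyme-substrate mix contained 0.4% bovine serum albumin and was preincubated with compound 10 min at room temperature.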

[4] = target: Glutathione peroxidase 1 (Homo sapiens) (UniProt P07203); assay: Primary qHTS Assay for Inhibitors of Recombinant Selenoprotein Glutathione Peroxidase 1 (GPX1) (AID 1845191); note: nearly all actives have a fitted effect of over 65% in size
Outline: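 Recombinant GPX1 (10 nM final) was preincubated with compound for 30 min at room temperature, then reacted with 1 mM GSH, 0.5 mM CHP, 0.5 mM NADPH and 100 nM glutathione reductase; NADPH fluorescence (340/450 nm) was read at 0 and 15 min.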

[5] = system: HaCat; assay: Cytotoxic Profiling of Annotated Libraries Using Quantitative High-Throughput Screening (AID 1296008); conditions: Five cell lines viability, CellTiter-Glo ATP luminescence, 48-72 h; max response: stronger effect = lower value; note: nearly all actives have a fitted effect of over 60% in size; note: potency is the fitted concentration of half-maximal effect; for max response: % is set by controls: 0 for no effect and ±100 for the full control effect
Outline: (§1)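 Compounds were pin-transferred onto cells and incubated 48 or 72 hr at 37 degree Celsius, 95% humidity. CellTiter-Glo was added, plates sat 10 min at room temperature, then ATP-coupled luminescence was imaged as the viability read-out.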

[6] = system: HeLa; assay: Primary qHTS to identify gynecologic anti-cancer compounds using libraries of approved drugs and bioactive compounds (AID 1345084); conditions: Gynecologic cancer cell panel viability, ATPlite luminescence, 48 h; series mostly up to 57.5 µM; note: nearly all actives have a fitted effect of over 55% in size; note: potency is the fitted concentration of half-maximal effect
Outline: (§2)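 Five-point cytotoxicity, 48 h drug exposure at 37 C, 5% CO2, on cells seeded 16 h beforehand. ATP content read by ATPlite luminescence.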

[7] = system: Zika virus NS2B-NS3 protease (linked construct); assay: Primary screen NINDS Rhodamine qHTS for Zika virus inhibitors (AID 1347160); note: nearly all actives have a fitted effect of over 55% in size
Outline: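 Purified NS2B-NS3 protease with the NS2B hydrophilic domain joined by a flexible linker (25 nM) in 10 mM Tris-HCl pH 8.0, 0.01% Tween 20, preincubated 15 min at RT with compound; Rhodamine110 peptide substrate 1.5 µM; fluorescence change over 15 min; 4-parameter Hill fit.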

[8] = target: Cytochrome P450 2D6 (Homo sapiens) (UniProt P10635); assay: Cytochrome P450 family 2 subfamily D member 6 (CYP2D6) small molecule antagonists: luciferase biochemical (cell-free) qHTS assay (AID 1645840; active = well fitted curve in the direction sought with a large enough effect in the repeat runs; an effect the other way counts as inactive or inconclusive)
Outline: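 P450-Glo luminescent screen: recombinant CYP2D6 enzyme–proluciferin substrate mix preincubated with compound 10 min at room temperature, then NADPH regeneration added for 1 h at room temperature. Detection reagent added for 20 min; luciferin light read as relative luminescence units.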

[9] = Primary qHTS for inhibitors of nuclear receptor binding SET domain protein 2 (NSD2) in an RCH-ACV wild type WT cells (2C) (AID 1645877); note: nearly all actives have a fitted effect of over 70% in size; note: potency is the fitted concentration of half-maximal effect
[10] = system: SKOV3; assay: Primary qHTS to identify gynecologic anti-cancer compounds using libraries of approved drugs and bioactive compounds (AID 1345084); conditions: Gynecologic cancer cell panel viability, ATPlite luminescence, 48 h; series mostly up to 57.5 µM; note: nearly all actives have a fitted effect of over 55% in size; note: potency is the fitted concentration of half-maximal effect
Outline: as §2

[11] = system: KB-3-1; assay: Cytotoxic Profiling of Annotated Libraries Using Quantitative High-Throughput Screening (AID 1296008); conditions: Five cell lines viability, CellTiter-Glo ATP luminescence, 48-72 h; max response: stronger effect = lower value; note: nearly all actives have a fitted effect of over 60% in size; note: potency is the fitted concentration of half-maximal effect; for max response: % is set by controls: 0 for no effect and ±100 for the full control effect
Outline: as §1

[12] = P-glycoprotein substrates identified in KB-3-1 adenocarcinoma cell line, qHTS therapeutic library screen (AID 1346986); note: nearly all actives have a fitted effect of over 60% in size
Outline: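 Resistance attributable to P-gp was assessed by comparing AC50 in KB-8-5-11 with parental KB-3-1 and by tariquidar reversal. Cells were exposed 72 h and viability read by CellTiter-Glo.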

[13] = system: CRL-7250; assay: qHTS assay to identify novel small-molecules to repurpose for Merkel cell carcinoma treatment (AID 1296009); conditions: MCC and control cell lines, CellTiter-Glo viability, 72 h; series mostly up to 92 µM; note: nearly all actives have a fitted effect of over 60% in size
Outline: (§3)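 qHTS format: cells treated with library compounds in DMSO across 8 (NPC) or 11 (MIPE) concentrations. Readout after 72 hr at 37 degree celsius was CellTiter-Glo luminescence.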

[14] = system: NIH3T3; assay: as above; conditions: MCC and control cell lines, CellTiter-Glo viability, 72 h; at 44.8 µM (top of the series) unless noted
Outline: as §3

[15] = system: HACAT; assay: as above; conditions: MCC and control cell lines, CellTiter-Glo viability, 72 h; at 44.8 µM (top of the series) unless noted
Outline: as §3

Sequence of Glutathione peroxidase 1 (Homo sapiens) (P07203 whole entry, looked up): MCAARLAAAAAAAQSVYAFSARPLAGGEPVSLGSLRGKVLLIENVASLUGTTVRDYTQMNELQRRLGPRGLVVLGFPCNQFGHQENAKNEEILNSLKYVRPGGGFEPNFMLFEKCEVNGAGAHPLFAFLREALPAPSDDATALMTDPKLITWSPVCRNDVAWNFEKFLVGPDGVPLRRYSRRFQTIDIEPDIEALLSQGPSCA
Sequence of Cytochrome P450 2C9 (Homo sapiens) (P11712 whole entry, looked up): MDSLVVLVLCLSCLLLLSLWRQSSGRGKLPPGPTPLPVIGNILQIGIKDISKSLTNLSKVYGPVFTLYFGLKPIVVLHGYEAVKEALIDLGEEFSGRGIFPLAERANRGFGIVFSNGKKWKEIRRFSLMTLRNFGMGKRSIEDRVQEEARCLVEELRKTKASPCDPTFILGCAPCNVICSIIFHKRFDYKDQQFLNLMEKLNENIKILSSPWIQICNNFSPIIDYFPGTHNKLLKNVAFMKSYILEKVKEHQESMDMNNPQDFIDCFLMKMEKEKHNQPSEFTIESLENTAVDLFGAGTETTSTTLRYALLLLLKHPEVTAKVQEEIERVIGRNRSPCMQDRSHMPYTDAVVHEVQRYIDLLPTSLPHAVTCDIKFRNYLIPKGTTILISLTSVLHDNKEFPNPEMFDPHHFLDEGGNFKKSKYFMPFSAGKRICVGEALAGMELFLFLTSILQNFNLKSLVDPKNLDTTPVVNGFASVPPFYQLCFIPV
Sequence of Cytochrome P450 2D6 (Homo sapiens) (P10635 whole entry, looked up): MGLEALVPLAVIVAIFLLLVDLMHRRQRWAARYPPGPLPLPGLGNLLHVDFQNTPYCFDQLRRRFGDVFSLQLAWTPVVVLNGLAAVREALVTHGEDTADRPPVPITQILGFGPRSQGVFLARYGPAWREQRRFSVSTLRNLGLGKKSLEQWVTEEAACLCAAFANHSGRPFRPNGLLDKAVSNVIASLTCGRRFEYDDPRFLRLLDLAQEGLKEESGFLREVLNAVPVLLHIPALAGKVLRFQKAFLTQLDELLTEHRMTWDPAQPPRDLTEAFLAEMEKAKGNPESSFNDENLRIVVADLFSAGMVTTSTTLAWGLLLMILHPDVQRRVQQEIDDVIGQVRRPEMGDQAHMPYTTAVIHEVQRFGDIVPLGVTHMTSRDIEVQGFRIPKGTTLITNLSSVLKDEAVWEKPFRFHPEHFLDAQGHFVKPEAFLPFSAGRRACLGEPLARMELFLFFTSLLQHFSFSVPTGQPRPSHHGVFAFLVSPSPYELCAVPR

CCc1nn(C)c(C(=O)NCc2ccc(Oc3ccc(C)cc3)cc2)c1Cl
active: Potency [1] 25900 nM | Potency [3] 5350 nM
inactive: Potency [2] | Potency [4] | max response [5] 1.94% | Potency [6]

NC(=O)c1ncn2c1CN=C(c1ccccc1Br)c1cc(F)ccc1-2
inactive: Potency [1] | Potency [2] | Potency [7] | Potency [8] | Potency [3] | Potency [9] | Potency [4] | max response [5] -12.6% | Potency [6] | Potency [10]

C=CCN1CCC2(C)c3cc(O)ccc3C[C@H]1[C@H]2C
inactive: Potency [2] | Potency [7] | Potency [9] | max response [5] -10.4% | Potency [6] | Potency [10]

C[C@]12CC[C@H](O)C[C@H]1CC[C@@H]1[C@@H]2[C@H](O)C[C@]2(C)[C@@H](c3ccc(=O)oc3)CC[C@]12O
inactive: Potency [7] | Potency [4]
active: Potency [1] 51.7 nM | Potency [9] 45.9 nM | Potency [5] 146 nM | Potency [11] 51.7 nM | Potency [6] 112 nM

C=C(C)[C@@H]1[C@H]2OC(=O)[C@H]1[C@]1(O)C[C@H]3O[C@]34C(=O)O[C@H]2[C@]14C
inactive: Potency [12] | Potency [1] | Potency [2] | Potency [7] | Potency [9] | Potency [4] | outcome [11] | Potency [13] | outcome [14] | Potency [6] | Potency [10]

C[C@@]1(CO)[C@H](O)CC[C@@]2(C)[C@H]1CC[C@H]1C[C@@H]3C[C@@]12CC[C@]3(O)CO
inactive: Potency [4]
active: Potency [9] 2840 nM | Potency [5] 9040 nM

N#Cc1ccc([C@H]2CCCC[C@H]2O)cc1C(F)(F)F
active: Potency [3] 26800 nM
inactive: Potency [1] | Potency [2] | Potency [7] | Potency [9] | Potency [4] | max response [5] -7.91%

CN1CCN(c2nc3ccccc3nc2Cl)CC1
inactive: Potency [12] | Potency [1] | Potency [2] | Potency [7] | Potency [9] | Potency [4] | outcome [11] | outcome [14] | Potency [6]

CC1=CC(=O)[C@@H](O)[C@]2(C)C3[C@@H](O)[C@@H]4OC(=O)[C@@H]([C@H]4C)[C@]3(C)C(=O)C[C@@H]12 (some centres undefined)
active: Potency [1] 3210 nM | Potency [9] 2260 nM | Potency [5] 11400 nM
inactive: Potency [2] | Potency [7] | Potency [4] | Potency [6]

CCC1NC(=O)C2C(Cl)C(Cl)CN2C(=O)C(CC)NC(=O)CC(c2ccccc2)NC(=O)C(CO)NC1=O (centres undefined)
inactive: Potency [1] | Potency [4] | outcome [5] | outcome [15] inactive [at 17.4 µM] | outcome [14] inactive [at 17.4 µM] | Potency [6]

C[C@@H]1C[C@@H](O)[C@]2(O)O[C@@H]3C[C@@]4(C=O)C(CC[C@@H]5C4CC[C@]4(C)[C@@H](C6=CC(=O)OC6)CC[C@]54O)C[C@H]3O[C@@H]2O1 (some centres undefined)
active: Potency [1] 63.2 nM | Potency [9] 79.6 nM | Potency [5] 252 nM | Potency [11] 100 nM
inactive: Potency [2] | Potency [7] | Potency [4]

From PubChem BioAssay (NCATS)
